In PubChem BioAssay AID1220 (Sanford-Burnham Center for Chemical Genomics, 2008):
About 1,300 (0.68%) of roughly 190,000 compounds were called active. Rule as the data show it: active = inhibition above about 50%; inactive = the rest. The full list was thinned out, with actives kept by preference.

What follows are compounds tested against Mannose-6-phosphate isomerase (Homo sapiens) (UniProt P34949) (assay: MPI inhibition at elevated mannose 6-phosphate – biochemical, fluorescence intensity, high mannose 6-phosphate, primary screen (AID 1220)). Conditions: recombinant PMI enzyme, coupled fluorescence intensity; at 20 µM; hits give high values.
Chain of Mannose-6-phosphate isomerase (Homo sapiens) (P34949 whole entry, looked up): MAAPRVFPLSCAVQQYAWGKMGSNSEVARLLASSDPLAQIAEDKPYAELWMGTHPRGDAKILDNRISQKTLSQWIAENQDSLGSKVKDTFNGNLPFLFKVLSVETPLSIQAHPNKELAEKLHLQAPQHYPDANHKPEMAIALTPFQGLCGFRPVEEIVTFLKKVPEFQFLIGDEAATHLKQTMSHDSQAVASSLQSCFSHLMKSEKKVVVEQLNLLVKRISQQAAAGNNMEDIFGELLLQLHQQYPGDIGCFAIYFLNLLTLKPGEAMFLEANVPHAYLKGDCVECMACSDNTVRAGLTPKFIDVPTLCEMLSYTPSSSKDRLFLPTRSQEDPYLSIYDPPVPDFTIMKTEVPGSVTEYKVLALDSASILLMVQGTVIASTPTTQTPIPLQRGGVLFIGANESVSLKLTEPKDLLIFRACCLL
In the case of Cc1sc(/N=C/c2c(O)ccc3ccccc23)c(C#N)c1C, the inhibition was -3.6% (inactive).
For COCCNC(=S)Nc1ccc2nc(N3CCCC3)cc(C)c2c1, the inhibition was 12.4% (inactive).
With CCN(CC)S(=O)(=O)c1cccc(C(=O)Nc2ccc(C#N)cc2)c1 the inhibition was 16.5% (inactive).
Cc1ccc2[nH]c(=O)c(C(c3nnnn3C3CCCC3)N3CCCc4ccccc43)cc2c1 (stereo unspecified) was tested, and the inhibition was 61.4% (active).
CSc1sc(C)cc1C1C(C#N)=C(N)N(c2cccnc2)C2=C1C(=O)CC(C)(C)C2 (stereo unspecified) was tested, and the inhibition was 13.9% (inactive).
In the case of Cc1cccc(COCC(CC(C)C)N2CCN(C(=O)c3ccc(C(F)(F)F)cc3)CCC2=O)c1 (stereo unspecified), the inhibition was -9% (inactive).
For O=[N+]([O-])c1cc(Cl)c(O)c2ncccc12, the inhibition was 32.5% (inactive).
For CCn1ncc(Br)c1C(=O)Nc1ccc2c(c1)OCCO2, the inhibition was 0.3% (inactive).
With C=CCN1C(=NC(=O)CCC)SC2CS(=O)(=O)CC21 (stereo unspecified) the inhibition was -8.2% (inactive).
CCOC(=O)C1=C(c2ccccc2)NC(SC)=C(C#N)C1c1cccnc1 (stereo unspecified) was tested, and the inhibition was 3.3% (inactive).
With CCCCc1cc2c(c(NC(=O)CC)n1)c(=O)oc1ccccc12 the inhibition was -0.5% (inactive).
For CC(=O)c1c(C)nc(-c2ccccc2)nc1N, the inhibition was -1.3% (inactive).
In the case of Cc1ccc2cc(C=O)c(N(C)C)nc2c1, the inhibition was 8.2% (inactive).
For CC(C)(C)NC(=S)Nc1cccc(C(F)(F)F)c1, the inhibition was 2.1% (inactive).
With CC(C)(C)CNc1cc(N2CCCC2)ccc1[N+](=O)[O-] the inhibition was 11.3% (inactive).
In the case of CCOC(=O)C1CCN(C(=O)c2ccc3c(c2)OCO3)CC1, the inhibition was 11.2% (inactive).
With O=C1COc2ccc(C(=O)COC(=O)Cc3ccccc3F)cc2N1 the inhibition was -2.3% (inactive).
With Cc1ccc2nsnc2c1S(=O)(=O)Nc1cccc2nsnc12 the inhibition was 50.1% (active).
CN1CN(C)c2cccc3cccc1c23 was tested, and the inhibition was 48.7% (inactive).
In the case of O=C(Cc1cccc2ccccc12)NCCOc1ccccc1F, the inhibition was 23.4% (inactive).
For CC1CCCN(S(=O)(=O)c2ccc(S(=O)(=O)N3CCC4(CC3)OCCO4)cc2)C1 (stereo unspecified), the inhibition was 2.2% (inactive).
For Cc1ccc(CCNC(=O)C2CCCN(C(=O)N(C)C)C2)cc1 (stereo unspecified), the inhibition was -6.4% (inactive).
C[C@]12CC[C@@H]3c4cc(O)c(O)cc4CC[C@H]3[C@@H]1CC[C@@H]2O was tested, and the inhibition was 27.9% (inactive).
CCCC(=O)OCCNc1cc(SCc2ccco2)c2nonc2c1[N+](=O)[O-] was tested, and the inhibition was 40.5% (inactive).
For Fc1ccc(CNC(=S)Nc2ccc(OC(F)F)cc2)cc1, the inhibition was 5.2% (inactive).
For O=C(C1CCN(S(=O)(=O)N2CCC3(CC2)OCCO3)CC1)N1CCCCC1, the inhibition was 11% (inactive).
For O=S(=O)(c1ccc(Cl)cc1)N1CCN(c2ccc(N3CCOCC3)nn2)CC1, the inhibition was -2.7% (inactive).
With O=C(COC(=O)Cc1ccccc1[N+](=O)[O-])NCC1CCCCC1 the inhibition was -5.7% (inactive).
With Cc1ccccc1-c1nc(CN(Cc2c(C)nn(C)c2C)C2CC2)c(C)o1 the inhibition was 5.6% (inactive).
With Nc1ccc2nc(C(F)(F)F)[nH]c2c1 the inhibition was 37% (inactive).
With COc1ccccc1-n1cnnc1SCC(=O)NCC1CCCO1 (stereo unspecified) the inhibition was -9.1% (inactive).
COc1ccc(CCNC(=O)CS(=O)(=O)c2cn(CC(=O)N3CCCC3)c3ccccc23)cc1OC was tested, and the inhibition was 46.9% (inactive).
With CCOCCCn1c(=N)c(C(=O)NCc2ccc3c(c2)OCO3)cc2c(=O)n3ccccc3nc21 the inhibition was -7.7% (inactive).
In the case of O=C(Nc1ccc(S(=O)(=O)NCc2ccccc2)cc1)Nc1ccc2c(c1)OCO2, the inhibition was 8.6% (inactive).
O=C(CN1C(=O)C2C3C=CC(C4CC34)C2C1=O)NCc1ccco1 (stereo unspecified) was tested, and the inhibition was 13% (inactive).
CC1=C(Sc2nc3ccccc3[nH]2)C(=O)NC(C)(C)C1 was tested, and the inhibition was 0.2% (inactive).
COC(=O)CCSc1cc(NCCOC(C)=O)c([N+](=O)[O-])c2nonc12 was tested, and the inhibition was 43.1% (inactive).
With COc1ccc(N(Cc2cc3cc(OC)ccc3[nH]c2=O)C(=O)C2CCCO2)cc1 (stereo unspecified) the inhibition was 7.7% (inactive).
With Cc1csc(NC(=O)c2ccccc2[N+](=O)[O-])n1 the inhibition was -6.4% (inactive).
In the case of COc1ccc(/C=N\n2nnc3ccccc32)cc1, the inhibition was -4.2% (inactive).
With CCN(CC)c1ccc(N=Cc2cc(Br)ccc2O)cc1 the inhibition was 63.1% (active).
With CCCn1c(O)c(CN2CCCC(C)C2)c(C)c(C#N)c1=O (stereo unspecified) the inhibition was 39.4% (inactive).
In the case of COc1ccc(C2C(C#N)=C(N)Oc3cc(C)n(CCN4CCOCC4)c(=O)c32)cc1OC (stereo unspecified), the inhibition was -0.4% (inactive).
In the case of COc1cc(OC)c(Cl)cc1N, the inhibition was 44.9% (inactive).
In the case of Cc1ccc(CC(=O)Nc2cccnc2)cc1, the inhibition was 10.1% (inactive).
CCN1CCN(C(=O)c2ccccc2NS(=O)(=O)c2ccc(Cl)cc2)CC1 was tested, and the inhibition was -3.6% (inactive).
COc1ccc(NC(=O)c2sccc2C)cn1 was tested, and the inhibition was 12.5% (inactive).
With Nc1ccc2oc(C3CCCCC3)nc2c1 the inhibition was 64% (active).
With Cc1ccccc1-c1nsc(SCC(=O)Nc2ccc3c(c2)OCO3)n1 the inhibition was 14.2% (inactive).
With CC(=O)c1cc2c(O)c(O)ccc2o1 the inhibition was 71% (active).
In the case of COc1cc(C(=O)O/N=C2/C=CC(=O)C(C)=C2C)cc(OC)c1OC, the inhibition was 66% (active).
In the case of O=C(CSCc1ccccc1)N/N=C/c1ccc(OCC(=O)N2CCCCC2)cc1, the inhibition was 2% (inactive).
Cc1ccc(C)c(N2CCN(C(=S)Nc3ccc4nc(N5CCOCC5)cc(C)c4c3)CC2)c1 was tested, and the inhibition was 58.5% (active).
For c1cc2c3c(cccc3c1)C(N1CCCCCC1)=N2, the inhibition was 12.7% (inactive).
In the case of CC(=O)c1ccc(NC(=O)Nc2ccc([N+](=O)[O-])cc2)cc1, the inhibition was -0.1% (inactive).
With Cc1ccc(S(=O)(=O)c2nc(-c3ccco3)oc2SCC(=O)NCC2CCCO2)cc1 (stereo unspecified) the inhibition was 18.4% (inactive).
In the case of Cc1ccc2ccc(C(Nc3ccccn3)c3ccccc3)c(O)c2n1 (stereo unspecified), the inhibition was 11.4% (inactive).
In the case of CCN(CC)c1ccc(/C=C2/SC(=O)N(C(C)C)C2=O)o1, the inhibition was 51.9% (active).
NNC(=O)COc1ncn(-c2ccccc2)n1 was tested, and the inhibition was 4.5% (inactive).
With O=[N+]([O-])c1cc(CN2CCOCC2)c2cccnc2c1O the inhibition was 40.5% (inactive).
COc1ccccc1OCc1ccc(C(=O)OCC2CCCO2)o1 (stereo unspecified) was tested, and the inhibition was -2% (inactive).
With CCCCOc1ccc(Br)cc1CSC(=N)N the inhibition was -4.3% (inactive).
Fc1ccc(NC(=S)N/N=C/c2ccc(F)c(F)c2)c(F)c1 was tested, and the inhibition was -6.4% (inactive).
O=C(O)c1ccc(N2Cc3ccccc3C2)cc1O was tested, and the inhibition was -70.5% (inactive).
For CCCSc1cc(NCCOC(C)=O)c([N+](=O)[O-])c2nonc12, the inhibition was 57.6% (active).
For CC(=O)c1cccc(NC(=O)C(=O)Nc2cccc3ccccc23)c1, the inhibition was -6.5% (inactive).
In the case of COc1ccc2cc3cc(C(=O)NCCN4CCN(Cc5ccccc5)CC4)oc3nc2c1, the inhibition was -5.6% (inactive).
Cc1ccc(O)c(N=Cc2cc(Cc3ccccc3)cc([N+](=O)[O-])c2O)c1 was tested, and the inhibition was 63.3% (active).
With Cc1c(NC(=O)c2cc3ccccc3o2)c(=O)n(-c2ccccc2)n1C the inhibition was -16.9% (inactive).
CC(C)CN1C(=O)/C(=C(/C#N)C(=O)NC2CCCCC2)c2ccccc21 was tested, and the inhibition was 20% (inactive).
In the case of S=C(NCc1ccc2c(c1)OCO2)Nc1ccc2nsnc2c1, the inhibition was 53.7% (active).
In the case of COC(=O)c1nc2nc(C)cc(=O)n2[nH]1, the inhibition was 3.3% (inactive).
Cc1ccc(C(=O)NCc2ccccc2)cc1Br was tested, and the inhibition was 12.6% (inactive).
With CC1Oc2ccccc2C=C1/C=C1/SC(N2CCOCC2)=NC1=O (stereo unspecified) the inhibition was 26.6% (inactive).
With CC1=CC(C)(C)Nc2ccc(C)cc21 the inhibition was 40.8% (inactive).
For CC(NS(=O)(=O)c1ccc(Br)cc1)C(c1cccs1)N1CCOCC1 (stereo unspecified), the inhibition was 10.2% (inactive).
For CN(C)c1cccc2c(/C=N/O)ccc(N(C)C)c12, the inhibition was 51.7% (active).
With CC(C)OCCCNc1ncc2c(n1)CC(c1ccc(N(C)C)cc1)CC2=O (stereo unspecified) the inhibition was 22.7% (inactive).
For CCn1c(SCC(=O)c2ccc(C)cc2)nnc1-c1ccoc1C, the inhibition was -13.6% (inactive).
In the case of Cn1cc(Br)c(C(=O)NN2C(=O)C3C4C=CC(C5CC45)C3C2=O)n1 (stereo unspecified), the inhibition was 2.3% (inactive).
CN(C)c1ccc2c(O)cc(=O)n(C)c2c1 was tested, and the inhibition was 56.1% (active).
O=C1c2ccccc2C(=O)N1c1cccc2cccnc12 was tested, and the inhibition was -2.2% (inactive).
COc1cc(N2CCCC2)c(OC)cc1/C=C(/C#N)c1ccc(Br)cc1 was tested, and the inhibition was 13.6% (inactive).
COc1cc(N=c2ssnc2Cl)cc(OC)c1OC was tested, and the inhibition was 47.1% (inactive).
For CN(C)c1ccc(C=Nc2ccccc2)cc1, the inhibition was -10.5% (inactive).
In the case of CC1(C)CC(=O)C(C2=NC(C)(C)Cc3ccccc32)=C(O)C1, the inhibition was -9.5% (inactive).
With CCN1C=CC2=C(C#N)C(N)C(C#N)(C#N)C(c3ccccc3C(F)(F)F)C2C1 (stereo unspecified) the inhibition was 5.1% (inactive).
CCOC(=O)/C(C#N)=C/c1cc2ccc(C)cc2nc1Cl was tested, and the inhibition was 21.5% (inactive).
For Cc1cc(Br)ccc1-n1[nH]c(C)c(C=Nc2cccc3nsnc23)c1=O, the inhibition was 70.9% (active).
Nc1cc2c(cc1[N+](=O)[O-])OCCO2 was tested, and the inhibition was 7.1% (inactive).
In the case of C=CCn1c(O)c(CN2CCCCC2)c(C)c(C#N)c1=O, the inhibition was 70.2% (active).
In the case of CC1=CC(C)(C)N(C(=O)CCl)c2cc(C)ccc21, the inhibition was -1.9% (inactive).
Cc1ccc(NC(=O)C(=O)NCCN2CCN(C(=S)Nc3ccccc3)CC2)cc1 was tested, and the inhibition was -0.2% (inactive).
COc1cc(/C=N/NC(=O)CC2(C)OCCCO2)ccc1OCc1ccc(Cl)cc1Cl was tested, and the inhibition was 51.1% (active).
With COc1ccccc1OC(C)c1nnc(SCC(=O)Nc2c(C)n(C)n(-c3ccccc3)c2=O)n1-c1ccccc1 (stereo unspecified) the inhibition was 6.4% (inactive).
In the case of COc1ccc(N=Cc2c(O)ccc3ccccc23)cc1, the inhibition was 68.5% (active).
With Cc1ccc(NC(=O)c2ccco2)c(NC(=O)C2CCCO2)c1 (stereo unspecified) the inhibition was 11.8% (inactive).
With Oc1ccc(C=NC2CCCCC2)c(O)c1 the inhibition was 29% (inactive).
C/C(=N\NS(=O)(=O)c1ccc(C)c([N+](=O)[O-])c1)c1ccc2c(c1)OCO2 was tested, and the inhibition was -16.6% (inactive).
In the case of Cc1cc(N2CCN(c3ccc([N+](=O)[O-])c4cccnc34)CC2)c2ccccc2n1, the inhibition was 46.7% (inactive).
For CCc1nc2c(sc3nc4c(cc32)COC(C)(C)C4)c(=O)n1CCN(CC)CC, the inhibition was 3.8% (inactive).
